Results on 9 molecules are retold here after PubChem BioAssay (NCI).

Structures are written as SMILES. About 83,000 compounds went through this panel and 20% of them were active in at least one assay; those are over-represented in the sample as a whole.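 The test compound was applied at a single concentration to cells in 96-well plates for 48 hours, and percent growth was recorded.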 A number with no mark means an inactive call. The source made the active and inactive calls. The calls were made as follows: active = growth percent below 10; inactive = the rest.

Some test systems named below: SK-MEL-2 melanoma; EKVX NSCLC; SN12C renal; UO-31 renal; TK-10 renal; ACHN renal; CAKI-1 renal; CCRF-CEM leukemia; MOLT-4 leukemia; RPMI-8226 leukemia; OVCAR-8 ovarian; OVCAR-5 ovarian; OVCAR-4 ovarian; SK-OV-3 ovarian; IGROV1 ovarian; OVCAR-3 ovarian; NCI/ADR-RES ovarian; SR leukemia; HS 578T breast; A498 renal.
Holding throughout (experiment): NCI-60 one-dose screen, 48 h (100 = growth as untreated, 0 = no growth, -100 = all killed)
What all share (conditions): 10 µM unless noted

Turning to `O=[N+]([O-])c1cccc(/C=C/c2ccccn2)c1`, the growth with SK-MEL-2 melanoma was 117%; with EKVX NSCLC, 74.3%; with SN12C renal, 84.3%; in the assay with UO-31 renal it was 69.4%; with TK-10 renal, 104%; in the assay on ACHN renal, 72.1%. For the same molecule, the growth is 52.3% in the assay with CAKI-1 renal; 65.5% in the assay on CCRF-CEM leukemia; 75.2% with MOLT-4 leukemia; 51.7% in the assay on RPMI-8226 leukemia; 86.2% in the assay with OVCAR-8 ovarian; 96.2% in the assay on OVCAR-5 ovarian. Besides, the growth with OVCAR-4 ovarian is 70.5%; with SK-OV-3 ovarian it was 94%; with IGROV1 ovarian, 86.7%; with OVCAR-3 ovarian, 59.4%; with NCI/ADR-RES ovarian, 81.2%.
For `COc1ccccc1NC(=O)Nc1ccc(-c2nc3ccccc3o2)cc1`, the growth in the assay with SK-MEL-2 melanoma is 130%; with EKVX NSCLC, 92.8%; in the assay with SN12C renal, 98.7%; in the assay with UO-31 renal it was 94.5%; in the assay with TK-10 renal, 118%; in the assay on ACHN renal, 95.4%. Moreover, the growth in the assay on CAKI-1 renal was 103%; in the assay on CCRF-CEM leukemia, 101%; in the assay on SR leukemia, 69%; with RPMI-8226 leukemia it was 96.7%; in the assay on OVCAR-8 ovarian it was 102%; in the assay on OVCAR-5 ovarian, 104%. In addition, the growth was 95.3% in the assay on OVCAR-4 ovarian; 104% in the assay on IGROV1 ovarian; 109% in the assay with OVCAR-3 ovarian; 99% in the assay with HS 578T breast; 98.4% in the assay on NCI/ADR-RES ovarian.
On to `Cl.Fc1c[c-]c(-c2ccccn2)c(F)c1.[Pt].c1ccc([PH+](C[PH+](c2ccccc2)c2ccccc2)c2ccccc2)cc1`, for which the growth with SK-MEL-2 melanoma was -74.6% (active); with EKVX NSCLC it was -84.4% (active); with SN12C renal, -70.3% (active); with UO-31 renal, -93.2% (active); in the assay with TK-10 renal, -81.4% (active); in the assay with ACHN renal, -97.8% (active). The growth in the assay on CAKI-1 renal was -91% (active); with MOLT-4 leukemia, -38.9% (active); in the assay on SR leukemia it was -25.4% (active); with OVCAR-8 ovarian it was -19.6% (active); in the assay on OVCAR-5 ovarian, -81.8% (active); in the assay with OVCAR-4 ovarian, -93.4% (active). The growth in the assay with IGROV1 ovarian is -75.9% (active); in the assay with OVCAR-3 ovarian it was -93.8% (active); with HS 578T breast, -25.2% (active); in the assay on NCI/ADR-RES ovarian, -38.8% (active).
For the molecule `C=C1C(=O)O[C@H]2[C@H]1CC/C(COC(=O)/C=C/C(=O)NCc1ccc(Cn3c(=O)sn(-c4ccccc4)c3=O)cc1)=C\CC[C@@]1(C)O[C@@H]21`, the growth was -13.6% (active) with SK-MEL-2 melanoma; 52.3% in the assay with EKVX NSCLC; -43.7% (active) in the assay on SN12C renal; 17.9% with UO-31 renal; -38.6% (active) in the assay with TK-10 renal; -47.3% (active) with ACHN renal. For the same molecule, the growth was 35.5% in the assay with CAKI-1 renal; -30.6% (active) with CCRF-CEM leukemia; -27.7% (active) with MOLT-4 leukemia; -32.6% (active) with RPMI-8226 leukemia; -0.571% (active) in the assay on OVCAR-8 ovarian; 35.4% with OVCAR-5 ovarian. The growth in the assay with OVCAR-4 ovarian is 25.7%; in the assay with SK-OV-3 ovarian, 75.8%; in the assay with IGROV1 ovarian, -25.5% (active); with OVCAR-3 ovarian, -77.5% (active); in the assay with HS 578T breast, 77.8%; in the assay on NCI/ADR-RES ovarian it was 94.1%.
On to `N#C/C(=C\c1ccc2c(c1)OCO2)n1nnc2ccccc21`, for which the growth is 21.6% in the assay on SK-MEL-2 melanoma; 23% in the assay with EKVX NSCLC; 14.1% with SN12C renal; 11.9% in the assay on UO-31 renal; 28.3% with TK-10 renal; 22.9% with ACHN renal. The growth in the assay with CAKI-1 renal was 17.7%; in the assay on CCRF-CEM leukemia it was 18.3%; with MOLT-4 leukemia, 16.4%; with OVCAR-8 ovarian, 17.7%; in the assay with OVCAR-5 ovarian, -17.5% (active); in the assay with OVCAR-4 ovarian, 34.2%. For the same molecule, the growth with IGROV1 ovarian is 4.33% (active); in the assay on OVCAR-3 ovarian it was -69% (active); with HS 578T breast, -4.27% (active); in the assay with NCI/ADR-RES ovarian it was 6.26% (active).
As for `Cc1nn(Cc2ccccc2)cc1C(=O)Nc1sc2c(c1C(N)=O)CCC(=O)C2`, the growth with SK-MEL-2 melanoma is 74.5%; with EKVX NSCLC, 54.9%; with SN12C renal it was 15.5%; in the assay on UO-31 renal, 11.8%; with TK-10 renal, 15.5%; with ACHN renal, 5.29% (active). The growth was 5.49% (active) with CAKI-1 renal; 9.5% (active) in the assay on CCRF-CEM leukemia; 16.5% with MOLT-4 leukemia; -6.08% (active) with RPMI-8226 leukemia; 20.3% in the assay on OVCAR-8 ovarian; 73.8% in the assay with OVCAR-5 ovarian. The growth is -7.95% (active) with OVCAR-4 ovarian; 116% with SK-OV-3 ovarian; 33.5% with IGROV1 ovarian; 9.48% (active) in the assay on OVCAR-3 ovarian; 28.8% with HS 578T breast; 72% with NCI/ADR-RES ovarian.
In the case of `CN(C)c1ccc(-c2cc(-c3ccc(Nc4nc(Nc5ccccc5)nc(Nc5ccc(Cl)cc5)n4)cc3)nc(N)n2)cc1`, the growth in the assay on SK-MEL-2 melanoma is 47.2%; with EKVX NSCLC, 33.3%; in the assay with SN12C renal it was 50%; with UO-31 renal, 39%; with TK-10 renal it was 74.6%; in the assay on ACHN renal, 46.3%. Besides, the growth in the assay with CAKI-1 renal is 39.5%; in the assay on CCRF-CEM leukemia, 5.11% (active); in the assay with MOLT-4 leukemia, -4.17% (active); in the assay with RPMI-8226 leukemia it was 34.1%; in the assay on OVCAR-8 ovarian, 51.3%; in the assay on OVCAR-5 ovarian, 36.6%. The growth is 49.6% with OVCAR-4 ovarian; 85.4% in the assay on SK-OV-3 ovarian; 39.2% in the assay with IGROV1 ovarian; 49.5% in the assay on OVCAR-3 ovarian; 15.5% in the assay on NCI/ADR-RES ovarian.
For `COC(=O)c1ccc(CSc2nnc(-c3ccncc3)o2)cc1`, the growth is 102% in the assay on SK-MEL-2 melanoma; 101% with EKVX NSCLC; 96.2% with SN12C renal; 79.7% with UO-31 renal; 116% in the assay with TK-10 renal; 100% in the assay on ACHN renal. Further, the growth was 90.3% in the assay with CAKI-1 renal; 99.3% in the assay on CCRF-CEM leukemia; 102% in the assay on RPMI-8226 leukemia; 101% with OVCAR-8 ovarian; 104% in the assay with OVCAR-5 ovarian; 99.5% in the assay with OVCAR-4 ovarian. The growth was 102% in the assay on SK-OV-3 ovarian; 98.9% in the assay on IGROV1 ovarian; 112% in the assay on OVCAR-3 ovarian; 107% in the assay on HS 578T breast; 104% with NCI/ADR-RES ovarian.
For `COc1cc(C2CC(c3ccc(Nc4nc(Nc5ccc(F)cc5)nc(Nc5ccc(Cl)cc5)n4)cc3)=NN2C(C)=O)cc(OC)c1OC` (stereo not given), the growth is 66% with SK-MEL-2 melanoma; 202% with EKVX NSCLC; 80.8% with SN12C renal; 53.6% with UO-31 renal; 60.7% with TK-10 renal; 77.5% in the assay with ACHN renal. For the same molecule, the growth is 78.4% in the assay with A498 renal; 27.6% in the assay with CCRF-CEM leukemia; 4.27% (active) in the assay on MOLT-4 leukemia; 45.3% in the assay on SR leukemia; 19.1% in the assay on RPMI-8226 leukemia; 62.5% in the assay on OVCAR-8 ovarian. The growth is 83.5% with OVCAR-5 ovarian; 77.6% in the assay with OVCAR-4 ovarian; 92.8% in the assay on SK-OV-3 ovarian; 43.5% with IGROV1 ovarian; 82.7% with OVCAR-3 ovarian; 75.7% in the assay on HS 578T breast. For the same molecule, the growth in the assay with NCI/ADR-RES ovarian was 69.8%.
